Measured values published in PubChem BioAssay AID504850 (National Center for Advancing Translational Sciences (NCATS), 2011).
Hit rate of the full screen: of about 2,300 compounds, about 1,200 (52%) were called active. Another 34% or so got no clear call; they are omitted. The call rests on the fitted dose curve; in most records, active means well fitted inhibition curve with a large enough effect; inconclusive means small, poorly fitted or top-dose-only effect, or effect the other way; inactive means no such curve, though single readings can be large or run the other way. So high a share suggests a set chosen from earlier hits. This is one part of the list. Square brackets hold non-standard residues; d marks the D form. Peptide text beside a SMILES is read from it. * marks the point of attachment. ξ: configuration not given here. ξF = NC(Cc1ccccc1)C(=O)O; Cbz = O=C(OCc1ccccc1)*
Potency means the concentration at half of the fitted maximal effect.

Experiment: Confirmation screen for delayed death inhibitors of the malarial parasite plastid, 48 hour incubation; further: nearly all actives have a fitted effect of over 65% in size
Details: P. falciparum-infected erythrocytes, luciferase growth; series mostly up to 28.7 µM
How it was run: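 Single-generation (48 h, 37 C) exposure of integrated firefly luciferase-reporter P. falciparum in red cells, 0.1% parasitemia at 2% hematocrit, Albumax-supplemented RPMI. Falling luciferase signal marks parasite growth inhibition.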
With `COc1cccc(NC(=O)CSc2nc3n[nH]c(C)c3c(=N)n2-c2cccc(OC)c2)c1` the Potency was 7.94 µM (active).
In the case of `Nc1[nH]nc2nc(NCc3ccccc3)c3c(c12)CCN(Cc1ccccc1)C3`, the Potency is reported as 15.8 µM (active).
With `O=c1cc(CSc2ccc(Cl)cc2)nc(-c2ccccn2)[nH]1` the Potency was 5.01 µM (active).
With `CCOc1ccc(-c2cc(C(=O)N/N=C(\C)c3cccnc3)c3ccccc3n2)c(OCC)c1` the Potency was 14.1 µM (active).
With `CCOc1ccc(CCn2c(-c3ccco3)nc3ccccc3c2=O)cc1OCC` the Potency was 10 µM (active).
With `Cc1ccc(CS(=O)(=O)Cc2ccc(C(=O)NC3CCCC3)o2)cc1` the Potency was 11.2 µM (active).
With `O=C1c2ccccc2C(=Nc2ccccc2)C1c1cccc(Br)c1` (stereo not drawn) the Potency was 3.98 µM (active).
With `CSc1c[n+]2c(n1C)CCC2` the Potency was “inactive”.
With `CCC(=O)N1CCc2cc(S(=O)(=O)N3CCCCCC3)ccc21` the Potency was 12.6 µM (active).
With `Cc1ccc(-c2nc(CSc3nc4ccccc4c(=O)n3CCO)cs2)cc1` the Potency was “inactive”.
For `Cc1cc(Br)ccc1NC(=O)CNC(=O)Cn1ncc(Cl)c(Cl)c1=O`, the Potency was 12.6 µM (active).
For `COc1ccc(C(C)=O)cc1CSc1nc2ccccc2c(=O)n1-c1ccccc1C`, the Potency was 7.08 µM (active).
In the case of `CC(=O)N1CCSc2ccc(S(=O)(=O)Nc3ccc(C)cc3)cc21`, the Potency is reported as 10 µM (active).
For `COc1ccc(Cl)cc1/C=C/c1ccc2cccc(O)c2n1`, the Potency was 6.31 µM (active).
In the case of `CN(CCOc1ccccc1)C(=O)C1CCC(=O)N(CCN2CCOCC2)C1` (stereo not drawn), the Potency is reported as “inactive”.
With `COc1ccc(CNC(=O)C[C@H]2C(=O)N(C3CCCCC3)C[C@@H]2Cc2ccccc2)cc1` the Potency was 11.2 µM (active).
With `CCOC(=O)CNC(=O)C(Cc1ccccc1)NC(=O)OCc1ccccc1` (stereo not drawn) (Cbz-[ξF]-Gly-OEt) the Potency was “inactive”.
In the case of `O=C(CCl)NCc1c(Cl)cccc1-n1cccc1`, the Potency is reported as 12.6 µM (active).
For `COc1ccc(C(=O)/C(=C\c2ccco2)N2C=CC=CC2=C(C#N)C#N)cc1`, the Potency was 15.8 µM (active).
For `CCCCN1/C(=C/c2cccc[n+]2C)Sc2cc(NC(C)=O)ccc21`, the Potency was 3.16 µM (active).
In the case of `C=CCNC(=O)CSc1nc2sc3c(c2c(=O)n1CCCOC)CCC3`, the Potency is reported as 12.6 µM (active).
With `Cc1cccc(N(Cc2ccccc2)C(=O)CSC(C)C(=O)Nc2cc(C)on2)c1` (stereo not drawn) the Potency was 11.2 µM (active).
For `Cc1c(C)n2c(SCC(=O)Nc3ccc4c(c3)OCCO4)nnc2[nH]c1=O`, the Potency was 4.47 µM (active).
In the case of `COc1ccc(/C=C/C(=O)NC(=S)NN2CCCCC2c2cccnc2)cc1` (stereo not drawn), the Potency is reported as 12.6 µM (active).
With `O=C(Cc1cccc2ccccc12)Nc1ccccc1C(=O)O` the Potency was “inactive”.
In the case of `O=C(c1cccs1)N1CCC(c2nc3c(nnn3Cc3c(Cl)cccc3Cl)c(=O)[nH]2)CC1`, the Potency is reported as 7.94 µM (active).
In the case of `CC(=O)Nc1sc2c(c1-c1nc3ccccc3s1)CCN(C(C)C)C2`, the Potency is reported as 4.47 µM (active).
For `O=C(O)CCc1ccc(-c2ccccc2)n1-c1ccc(C(=O)O)cc1`, the Potency was “inactive”.
For `CCc1ccc(NC(=O)CSc2nc3n[nH]c(C)c3c(=N)n2-c2cccc(OC)c2)cc1`, the Potency was 5.62 µM (active).
In the case of `COc1cc(NC(=O)C2CCN(S(=O)(=O)c3ccc(N4CCCC4=O)cc3)CC2)cc(OC)c1`, the Potency is reported as 14.1 µM (active).
For `CC(C)C[C@H](NC(=O)c1nc[nH]c1C(=O)N1CCN(C(=O)OC(C)(C)C)CC1)C(=O)OC(C)(C)C`, the Potency was 11.2 µM (active).
For `O=C1/C(=C/c2ccc(Cl)cc2)SC(=S)N1CCC(=O)N1CCCCC1CCO` (stereo not drawn), the Potency was 15.8 µM (active).
In the case of `COc1ccc2[nH]c3c(NCCN(C(C)C)C(C)C)ncnc3c2c1`, the Potency is reported as 5.62 µM (active).
With `C/C1=C\CCC2C(/C=C(\C)CC1)OC(=O)C2CN1CCCCC1` (stereo not drawn) the Potency was 12.6 µM (active).
With `Cc1cc(=O)n2nc(N3CCC(C(=O)NCCc4ccc(Cl)cc4)CC3)sc2n1` the Potency was 12.6 µM (active).
For `CCOC(=O)c1c(NC(=O)CSc2ccccc2C(=O)O)sc(C)c1C`, the Potency was “inactive”.
For `Oc1cccc2ccc(/C=C/c3ccccc3Br)nc12`, the Potency was 2.82 µM (active).
In the case of `CCOC(=O)c1c(-c2ccc(F)cc2)csc1NC(=O)c1c(-c2ccccc2)noc1C`, the Potency is reported as 8.91 µM (active).
In the case of `COc1ccccc1N1CCN(C(=O)c2ccc3[nH]c4c(c3c2)CCCC4)CC1`, the Potency is reported as 12.6 µM (active).
In the case of `COc1cccc(NC(=O)c2oc3ccccc3c2NC(=O)C2CC2)c1`, the Potency is reported as 15.8 µM (active).
In the case of `CCOC(=O)C1CCN(C(=O)CCc2nnc3ccc(NCc4ccco4)nn23)CC1`, the Potency is reported as 10 µM (active).
In the case of `O=C(NCc1ccco1)c1cc2sccc2n1Cc1ccc(F)cc1`, the Potency is reported as 12.6 µM (active).
In the case of `O=C(O)CCCCCNc1nc(-c2ccccc2)nc2ccccc12`, the Potency is reported as 12.6 µM (active).
In the case of `O=C(O)c1ccccc1NS(=O)(=O)c1cccc(-n2sc3ccccc3c2=O)c1`, the Potency is reported as 15.8 µM (active).
For `O=C(/C=C/c1ccccc1)Nc1sc2c(c1C(=O)O)CCC2`, the Potency was “inactive”.
In the case of `CCOC(=O)c1c(C)sc2c1N(C(=O)CCl)c1cc(Cl)ccc1S2`, the Potency is reported as 3.98 µM (active).
In the case of `Cc1ccc2c(c1)N(CCC(=O)NCc1ccco1)C(=O)CO2`, the Potency is reported as “inactive”.
In the case of `CCc1ccc(-c2cn(C3CCCCC3)c(=S)[nH]2)cc1`, the Potency is reported as 14.1 µM (active).
For `S=c1[nH]nc(-c2ccccn2)n1/N=C/c1ccc(-c2ccccc2Br)o1`, the Potency was “inactive”.
With `CCCCN(CCCNC(=O)c1ccc(CS(=O)(=O)c2ccc(OC)cc2)o1)Cc1ccccc1` the Potency was 12.6 µM (active).
In the case of `CCN(CC(=O)Nc1c(F)cccc1F)C(=O)c1ccc(S(=O)(=O)NCc2ccco2)cc1`, the Potency is reported as “inactive”.
With `O=C(/C=C/c1cccnc1)c1ccc(O)cc1` the Potency was 15.8 µM (active).
For `CC(NC(=O)c1cc2sccc2n1C)c1ccc2c(c1)OCCO2` (stereo not drawn), the Potency was “inactive”.
In the case of `CCN(CC)CCC[C@H](C)Nc1c2ccc(Cl)cc2nc2ccc(OC)cc12`, the Potency is reported as 0.178 µM (active).
In the case of `Cc1ccccc1-c1cc(C(=O)n2cccn2)c2cc(Cl)ccc2n1`, the Potency is reported as “inactive”.
In the case of `Cc1cccc(Cn2nc(C(C)(C)C)cc2C(=O)Nc2ccc(F)cc2)c1`, the Potency is reported as 4.47 µM (active).
With `COc1cc(/C=N/NC(=O)c2cc(-c3ccccc3OC(C)C)nc3ccccc23)ccc1O` the Potency was 14.1 µM (active).
In the case of `Cc1cc(NC(=O)CSCC(=O)Nc2ccccc2Oc2ccccc2)no1`, the Potency is reported as 14.1 µM (active).
With `COc1cc(OC)c(OC)cc1CN1CCN(C(=O)c2cccc3ccccc23)CC1` the Potency was 12.6 µM (active).
For `COc1ccc(N(CC(=O)NCCSCc2ccc(C)cc2)S(=O)(=O)c2ccccc2)cc1`, the Potency was 12.6 µM (active).
For `O=C(CNC(=O)c1cccc(F)c1)N/N=C/c1ccc([N+](=O)[O-])s1`, the Potency was 11.2 µM (active).
In the case of `CCOC(=O)C1CCN(c2cc3c(cc2NC(=O)c2ccccc2Cl)n(C)c(=O)n3C)CC1`, the Potency is reported as 11.2 µM (active).
For `O=C(O)CCNS(=O)(=O)c1cccc(Br)c1`, the Potency was “inactive”.
For `Cc1ccc(C2C3=C(CC(C)(C)CC3=O)N=C3c4ccccc4C(=O)C32)cc1` (stereo not drawn), the Potency was 8.91 µM (active).
With `C=C1c2c(Cl)ccc(O)c2C(O)=C2C(=O)[C@@]3(O)C(O)=C(C(N)=O)C(=O)[C@@H](N(C)C)[C@@H]3[C@@H](O)[C@H]12` the Potency was 4.47 µM (active).
In the case of `CCC(CC)COC(=O)C1=C(C)NC(=O)NC1c1ccccc1Br` (stereo not drawn), the Potency is reported as 12.6 µM (active).
For `CC(=O)c1ccc(NC(=O)C2Cc3ccccc3CN2C(=O)c2ccccc2)cc1` (stereo not drawn), the Potency was 14.1 µM (active).
In the case of `CC(NC(=O)Nc1ccc(Cl)cc1)c1ccc2c(c1)OCO2` (stereo not drawn), the Potency is reported as “inactive”.
In the case of `CN(CCCNC(=O)c1ccc(CS(=O)c2ccc(Br)cc2)o1)Cc1ccccc1` (stereo not drawn), the Potency is reported as 8.91 µM (active).
For `CC1CCN(C(=O)C2CCCN(c3ncnc4c3nc3n4CCCCC3)C2)CC1` (stereo not drawn), the Potency was 14.1 µM (active).
In the case of `CC(C)(C)c1ccc(C(=O)Nc2sc3c(c2C(=O)O)CCC3)cc1`, the Potency is reported as 11.2 µM (active).
For `CCc1ccc(/C=C/c2c[nH]c3ccccc23)[n+](CC)c1`, the Potency was 0.126 µM (active).
In the case of `O=C1C2CCCN2C(c2ccccc2)N1c1ccc(Cl)cc1` (stereo not drawn), the Potency is reported as “inactive”.
With `CC(C)(C(=O)N[C@H](CO)c1ccccc1)C(=O)N[C@H](CO)c1ccccc1` the Potency was “inactive”.
In the case of `Cc1ccc(C(=O)NCCn2ccc3ccccc32)cc1[N+](=O)[O-]`, the Potency is reported as “inactive”.
For `O=C(C[C@H]1C(=O)N(Cc2ccccc2)C[C@@H]1Cc1ccccc1)Nc1ccccc1`, the Potency was 11.2 µM (active).
With `CN(C)S(=O)(=O)c1cccc(NC(=S)N/N=C/c2cc(Br)ccc2O)c1` the Potency was 3.55 µM (active).
For `Cc1ccc(OCC(=O)Nn2cnnc2)c(Br)c1`, the Potency was “inactive”.
For `Cc1ccc(C(=O)NC2CCCC2)cc1S(=O)(=O)N1CCCCC1`, the Potency was 11.2 µM (active).
In the case of `NNC(=O)CSc1nc(-c2ccccc2)cn1-c1ccccc1`, the Potency is reported as “inactive”.
In the case of `CSc1ccc(CNc2cccc3ccccc23)cc1`, the Potency is reported as “inactive”.
With `CCOC(=O)CSc1nnc(NC(=O)c2cccc([N+](=O)[O-])c2)s1` the Potency was 12.6 µM (active).
For `Cc1cccc(CN2C(=O)c3ccccc3S(=O)(=O)c3ccc(C(=O)NCCCN4CCCC4)cc32)c1`, the Potency was 3.98 µM (active).
In the case of `Cc1cc(C)cc(-n2c3nc4ccccc4nc3c3c(=O)n(Cc4ccco4)cnc32)c1`, the Potency is reported as 12.6 µM (active).
With `COc1cccc(C2=CC(=O)C[C@H](c3ccc(F)cc3)C2)c1OC` the Potency was “inactive”.
For `Cc1ccc(NC(=O)CN(C)C(=O)c2cccc(S(=O)(=O)NCc3ccco3)c2)cc1`, the Potency was “inactive”.
For `CCOC(=O)c1c(S(=O)(=O)NCC(=O)N2CCN(c3ccccc3OC)CC2)c(C)n(C)c1C`, the Potency was 12.6 µM (active).
In the case of `Cc1nc([N+](=O)[O-])c(Sc2nc3ccccc3n2C)n1Cc1ccccc1`, the Potency is reported as 15.8 µM (active).
In the case of `Cc1ccc(C)c(C(=O)CN2C3=NCCCN3c3ccccc32)c1`, the Potency is reported as 12.6 µM (active).
With `Cc1cccc(-c2ccc3ncnc(NCc4cccs4)c3c2)c1` the Potency was 7.08 µM (active).
With `NC1=NC[C@@H](Cc2ccc(O)cc2)N1CCc1cccc(F)c1` the Potency was 10 µM (active).
With `COc1cc(C(=O)/C=C/c2cccnc2)ccc1O` the Potency was 12.6 µM (active).
In the case of `O=C(CSc1ccc(-c2cccnc2)nn1)Nc1ccccc1C(F)(F)F`, the Potency is reported as “inactive”.
